Hit rate of the full screen: of about 340,000 compounds, about 800 (0.24%) were called active. Only a selection was taken, and actives are over-represented in it overall. A number with no mark means an inactive call.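 How the source made its calls: active means activation above the mean over all tested compounds plus 3 SD (cut at about 30% in these data); inactive means the rest.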

Activation data for 59 molecules are collected here from PubChem BioAssay AID493008 (The Scripps Research Institute Molecular Screening Center, 2010).

The target in this assay is Troponin I, cardiac muscle (Homo sapiens) + Troponin T, cardiac muscle (Homo sapiens) + Troponin C, slow skeletal and cardiac muscles (Homo sapiens) (UniProt P19429+P45379+P63316). The assay can be described thus: calcium sensitizers of cardiac thin filaments – biochemical, IANBD-TnC fluorescence, EC20 calcium, primary screen (AID 493008).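 Further: rise in fluorescence read as greater calcium sensitivity of cardiac thin filaments.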 The note with it: IANBD-labeled TnC RTF fluorescence at EC20 calcium; at 7.2 µM; active compounds read high; 0% EC20 calcium, 100% full calcium.
Turning to `COc1ccc(OC)c(CCNC(=O)c2nn(C)c3c2CS(=O)(=O)c2ccccc2-3)c1`, the activation is -2.91%. The figure for `Cc1ccnc(N2CCN(C(=O)CSc3nc4ccccc4nc3N3CCCCC3)CC2)c1` is 0.05%; for `O=C(NC(Cc1c[nH]c2ccccc12)C(=O)N/N=C/c1ccc(Br)cc1)c1cccs1` (centres undefined) it is -5.25%.

With `COc1ccc(OC)c(Cc2cnc3nc(N)nc(N)c3c2C)c1`, the activation is 0.81%. With `O=C(COC(=O)c1ccc(S(=O)(=O)Nc2ccccc2)cc1)NCC1CCCO1` (centres undefined), the activation is -3.25%. The figure for `CCOC(=O)/C=C/C(=O)OCC(=O)NC(c1ccccc1)c1ccccc1` is -0.28%; for `Cc1ncoc1C(=O)NCCC(c1ccccc1)c1ccccc1` it is 1.32%. Turning to `COc1ccc(CN(C)C(=S)Nc2ccc(Cl)cc2Cl)cc1`, the activation is 5.9%.

For the molecule `Cc1cccc(NC(=O)CSc2nc3c(c(=O)[nH]2)CCC3)c1C`, the activation was 5.1%. As to `C[C@H](NC(=O)c1[nH]cnc1C(=O)Nc1nccs1)c1ccccc1`, the activation is -1.35%. Regarding `Cc1cccc(C)c1NC(=O)CCCSc1nnc(-c2ccco2)n1-c1ccccc1`, the activation is -3.75%. On to `CC1=C(C(=O)OCc2ccccc2)C(c2ccco2)n2ncnc2N1` (centres undefined), for which the activation is 8.65%. Turning to `N#Cc1c(NCCO)ccc([N+](=O)[O-])c1NCCO`, the activation was -0.27%. The same measure for `Cc1nc(N=C(N)N)nc2c(C)cccc12`: -2.23%; for `CCn1cc(C(=O)N[C@@H](C)C(=O)NCCO)c(=O)c2cc3c(cc21)OCO3`: 0.57%. The same measure for `O=C(C[n+]1cc(Br)cc2ccccc21)c1ccc(F)cc1`: -1.35%.

As for `COCCNC(=O)c1onc(CSc2cccc(C)c2)c1C(=O)O`, the activation was 2.19%. The figure for `CCN(CC)CCCC(C)n1c2nc(=O)[nH]c(=O)c-2nc2cc(Cl)ccc21` (centres undefined) is 1960% (active); for `CCOC(=O)c1ccc(N=C2SC(C(=O)NC)CC(=O)N2CCc2ccccc2)cc1` (centres undefined) it is 2.1%; for `C/C(=C/c1ccccc1)C(=O)N1CCN(c2ccccc2)CC1` it is 9.01%.

As for `CCOc1ccc2oc(C(=O)N(CC)CC(=O)Nc3ccc(NC(C)=O)cc3)c(C)c2c1`, the activation is -0.31%. The same measure for `O=C(Nc1cccc(F)c1)c1coc(=O)c(Br)c1`: 2.96%; for `CC1CCCN(S(=O)(=O)c2ccc(-c3ccc(=O)[nH]n3)o2)C1` (centres undefined): 0.69%; for `CCc1ccc2ncc(C(=O)c3ccccc3)c(N3CCOCC3)c2c1`: 6.46%. The same measure for `C/C(N)=C(/C#N)C(=O)COC(=O)C1=NN(c2ccccc2)C(=O)CC1`: 1.28%; for `CCOC(=O)N1CCC(c2cc(=O)n(-c3ccccc3)[nH]2)CC1`: 2.7%.

Turning to `COc1ccc([N+](=O)[O-])cc1NC(=O)CC1SC(=Nc2cccc(C)c2C)N(/N=C(\C)c2ccc(C)cc2)C1=O` (centres undefined), the activation was -1.84%. For the molecule `COc1ccc(C(CNCC(=O)Nc2ccccc2F)N(C)C)cc1` (centres undefined), the activation was -1.39%. Take `CC(=O)c1cc2c(cc1NC(=O)Cn1nc(-c3ccc(F)cc3)ccc1=O)OCO2`: the activation is 1.13%. The figure for `CCCc1cc(=O)[nH]c(SCC(=O)Nc2ccc(S(=O)(=O)N3CCCC3)cc2)n1` is -0.74%; for `Cc1ccc2nc(SCC(=O)N3CCN(c4ccccc4)CC3)nc(=O)n2c1` it is -2.94%; for `Cc1ccsc1-c1cc(C(=O)O)c2c(ccc3ccccc32)n1` it is 2.92%. The same measure for `O=S(=O)(NCCc1ccc(Cl)cc1)c1cccs1`: -0.86%; for `Cc1cccc(N(C(=O)Cc2cccs2)C(C(=O)NC2CCCC2)c2ccsc2)c1` (centres undefined): 2.2%; for `Cc1ccccc1-n1nc(SCC(=O)O)sc1=S`: -0.8%.

`ClC1(Cl)CC1CSc1ncn[nH]1` (centres undefined): the activation was 2.22%.

Consider `COC(=O)C[n+]1cccc2ccccc21`, for which the activation is 58.3% (active).

As to `O=S(=O)(c1cccc(-c2cn3ccccc3n2)c1)N1CCCC1`, the activation is -1.73%.

For the molecule `COc1cccc2c1C(=O)c1c(O)c3c(c(O)c1C2=O)CC(O)(C(C)=NNC(=O)c1ccc(Cl)c(Cl)c1)CC3OC1CC(N)C(O)C(C)O1` (centres undefined), the activation is 220% (active). The figure for `CCOC(=O)c1ccccc1OC(=O)Oc1ccccc1C(=O)OCC` is 0.28%. As for `NS(=O)(=O)c1ccc(NC(=O)COC(=O)c2c3c(nc4ccccc24)/C(=C\c2ccc4c(c2)OCO4)CCC3)cc1`, the activation is 4.91%. The figure for `CCCCCNC(=O)C1c2ccccc2Oc2ccccc21` is 4.69%; for `COc1cccc(NS(=O)(=O)c2ccc3[nH]cc(C(=O)NCCCOC(C)C)c(=O)c3c2)c1` it is 1.55%; for `O=C(/C=C(O)/C=C/c1ccc(O)cc1)/C=C/c1ccc(O)cc1` it is 40.2% (active). The same measure for `Cn1cccc1C(=O)N1CCc2ccccc2C1`: 1.33%; for `O=C(N[C@H]1C/C=C\C(c2cccc(F)c2)N(Cc2ccccc2)C(=O)C1)OCC1c2ccccc2-c2ccccc21` (some centres undefined): -0.43%; for `C=CCC[C@@H](Cc1ccc(F)cc1)C(=O)OC[C@H](Cc1c[nH]c2ccccc12)NC(=O)[C@@H](CC=C)CC(=O)N(CCO)Cc1ccccc1`: -0.54%. For `S=C(Nc1ccc2c(c1)OCO2)N1CCCC1`, the activation was 8.04%. The same measure for `Cc1cccc(NC(=O)CN2CCN(CC(=O)NCC3(N4CCCCC4)CCCCC3)CC2)c1C`: -1.57%; for `CCOC(=O)c1c(NC(=O)C2CC=CCC2C(=O)O)sc(C)c1CC` (centres undefined): 1.94%. The figure for `O=C(Cn1cnc2ccccc21)Nc1ccccc1-c1ccccc1` is -3.39%; for `O=C(CSc1nnc(C2CC2)n1Cc1ccccc1)Nc1cccnc1Cl` it is 1.37%.

For `CN1C(=O)/C(=C/C=C2\SCCN2C)OC1=S`, the activation is 34% (active). On to `CCC1(C)COC(c2ccc(OC)c(OC)c2)OC1` (centres undefined), for which the activation was 15.5%.

Take `COc1ccc(N2CC(C(=O)N[C@@H](C)C(=O)N3CCCCC3)CC2=O)cc1` (some centres undefined): the activation was 2.39%. The same measure for `Cc1cc(-c2n[nH]c(=S)n2/N=C/C(Br)=C/c2ccccc2)n[nH]1`: 0.67%; for `CC1(C)CC(=O)C/C(=N\NC(=O)c2cccs2)C1`: 9.93%.

As to `CCCN(CCC)C(=O)C1c2ccccc2Oc2ccccc21`, the activation was 98.3% (active). The same measure for `CN(C)S(=O)(=O)c1cc(NC(=O)CN2C(=O)NC3(CCCc4ccccc43)C2=O)ccc1Cl` (centres undefined): 5.19%.
